This is part of a sample that, as a whole, favours compounds with a hit. Of some 83,000 tested, about 20% had one in any assay.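 48-hour exposure, single concentration, 96-well plates; percent growth endpoint where 0 means no net growth. Active: below 10.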 The source made the active and inactive calls.
Legend:
Assay in all cases: NCI-60 one-dose screen, 48 h (100 = growth as untreated, 0 = no growth, -100 = all killed)
Settings in all cases: 10 µM
NCI-H23 lung = system: NCI-H23 lung
NCI-H226 lung = system: NCI-H226 lung
NCI-H322M lung = system: NCI-H322M lung
NCI-H460 lung = system: NCI-H460 lung
HOP-92 NSCLC = system: HOP-92 NSCLC
NCI-H522 lung = system: NCI-H522 lung
A549/ATCC NSCLC = system: A549/ATCC NSCLC
786-0 renal = system: 786-0 renal
COLO 205 colon = system: COLO 205 colon
DU-145 prostate = system: DU-145 prostate
K-562 leukemia = system: K-562 leukemia
MALME-3M melanoma = system: MALME-3M melanoma
MDA-MB-231 breast = system: MDA-MB-231 breast
RXF 393 renal = system: RXF 393 renal
SF-268 CNS = system: SF-268 CNS
SF-295 CNS = system: SF-295 CNS
SF-539 CNS = system: SF-539 CNS
UACC-257 melanoma = system: UACC-257 melanoma
M14 melanoma = system: M14 melanoma
HOP-62 NSCLC = system: HOP-62 NSCLC

Measured: growth

COc1ccc(N(C)c2cc(C#N)nc3ccccc23)cc1/C=C/C(=O)NO
active: NCI-H23 lung -83.4% | NCI-H226 lung -39% | NCI-H322M lung 0.0682% | NCI-H460 lung 0.587% | HOP-92 NSCLC -12.2% | NCI-H522 lung -75.4% | A549/ATCC NSCLC 7.16% | 786-0 renal -9.47% | COLO 205 colon -34.2% | K-562 leukemia 4.1% | MALME-3M melanoma -56.5% | MDA-MB-231 breast -73.5% | RXF 393 renal -82.2% | SF-268 CNS -30% | SF-295 CNS -73.8% | SF-539 CNS -89.6% | UACC-257 melanoma -26.2% | M14 melanoma 2.45%
inactive: DU-145 prostate 16.7%

CCCn1c(=O)c2[nH]c(-c3ccc(OCc4nc5ccc(C(F)(F)F)cc5[nH]4)cc3)nc2n(CCC)c1=O
inactive: NCI-H23 lung 11.1% | NCI-H226 lung 37.8% | NCI-H322M lung 69.2% | HOP-92 NSCLC 67.7% | NCI-H522 lung 23.6% | A549/ATCC NSCLC 46.7% | 786-0 renal 42.8% | COLO 205 colon 59.3% | DU-145 prostate 58.3% | K-562 leukemia 34.9% | MALME-3M melanoma 14.2% | MDA-MB-231 breast 11.1% | SF-268 CNS 57.2% | SF-295 CNS 38.8% | UACC-257 melanoma 65.5% | M14 melanoma 59.5%
active: SF-539 CNS 1.94%

O=C(c1ccc(Cl)cc1)C1[C@H](c2ccccc2Br)[C@@H](c2ccccc2)NC12C(=O)Nc1ccc(Br)cc12 (stereo partly specified)
inactive: NCI-H226 lung 12.5% | NCI-H322M lung 41.6% | DU-145 prostate 29.7% | MALME-3M melanoma 50.1% | SF-268 CNS 32.7% | SF-295 CNS 14.9% | SF-539 CNS 30.2% | UACC-257 melanoma 10.3% | M14 melanoma 27.5%
active: NCI-H23 lung 3.35% | HOP-92 NSCLC 4.57% | NCI-H522 lung -24.4% | A549/ATCC NSCLC 0.826% | 786-0 renal -2.24% | COLO 205 colon -49.6% | K-562 leukemia 6.68% | MDA-MB-231 breast 2.81% | RXF 393 renal -26.1%

Cc1cccc(-c2nc(Nc3ccccc3C(=O)O)c3ccccc3n2)c1
active: HOP-92 NSCLC -5.02%
inactive: NCI-H23 lung 20.8% | NCI-H226 lung 36.1% | NCI-H322M lung 48.7% | NCI-H460 lung 19.1% | NCI-H522 lung 59.9% | A549/ATCC NSCLC 43.6% | 786-0 renal 25% | COLO 205 colon 121% | DU-145 prostate 50.5% | K-562 leukemia 28.7% | MALME-3M melanoma 37.2% | MDA-MB-231 breast 66.1% | SF-268 CNS 37.5% | SF-295 CNS 27.1% | SF-539 CNS 47.7% | UACC-257 melanoma 49.2% | M14 melanoma 25.2%

Cc1ccc(-c2cc(-c3cc4ccccc4nc3Cl)[nH]c(=S)n2)cc1
inactive: NCI-H23 lung 71.5% | NCI-H226 lung 74.2% | HOP-62 NSCLC 90.1% | NCI-H460 lung 83.3% | HOP-92 NSCLC 44.7% | NCI-H522 lung 37.8% | A549/ATCC NSCLC 85.5% | 786-0 renal 74.3% | COLO 205 colon 89.5% | DU-145 prostate 63.7% | K-562 leukemia 18.6% | MALME-3M melanoma 46% | RXF 393 renal 28.1% | SF-268 CNS 77.8% | SF-295 CNS 45.1% | SF-539 CNS 55.7% | UACC-257 melanoma 66.5% | M14 melanoma 15.9%

CCOC(=O)c1sc(N/N=C(\C)c2ccc3c(c2)Nc2ccccc2S3)nc1C
active: NCI-H460 lung 5.63% | HOP-92 NSCLC -9.2% | COLO 205 colon -42.2% | K-562 leukemia 1.72% | SF-295 CNS -14.9%
inactive: NCI-H23 lung 13.9% | NCI-H226 lung 34.8% | A549/ATCC NSCLC 29.2% | 786-0 renal 33.6% | DU-145 prostate 44.9% | MALME-3M melanoma 31.9% | MDA-MB-231 breast 18.5% | SF-268 CNS 56.9% | SF-539 CNS 33.8% | UACC-257 melanoma 35.8% | M14 melanoma 19.4%

COc1ccc(NC(=O)CSc2nnc(-c3ccc4nc(-c5ccc(Cl)cc5)[nH]c4c3)o2)cc1
inactive: NCI-H226 lung 80.3% | NCI-H460 lung 10.7% | HOP-92 NSCLC 102% | NCI-H522 lung 22.6% | A549/ATCC NSCLC 66% | 786-0 renal 22.5% | COLO 205 colon 96.8% | DU-145 prostate 55.4% | K-562 leukemia 14.7% | MDA-MB-231 breast 20.5% | SF-268 CNS 48% | SF-295 CNS 26.1% | SF-539 CNS 50.5% | UACC-257 melanoma 71.5% | M14 melanoma 14.8%
active: NCI-H23 lung -9.49% | MALME-3M melanoma -81.7%

O=C(Nc1ccc(OCc2ccccc2)cc1)Nc1ccc(Cl)c(C(F)(F)F)c1
inactive: 786-0 renal 17.9% | DU-145 prostate 13% | SF-268 CNS 14.9% | M14 melanoma 19.3%
active: NCI-H23 lung -5.44% | NCI-H226 lung -27.7% | HOP-62 NSCLC 5.97% | NCI-H460 lung 3.69% | HOP-92 NSCLC -38.7% | NCI-H522 lung -20.3% | A549/ATCC NSCLC 5.97% | COLO 205 colon -72.7% | MALME-3M melanoma -30.8% | MDA-MB-231 breast -20% | RXF 393 renal -3.2% | SF-295 CNS -26.5% | SF-539 CNS -46.9% | UACC-257 melanoma -20.7%

From PubChem BioAssay (NCI)
